From the supplement of paper PMC6607015
Where a name gives a salt, the structure may show the parent alone.

Columns and labels:
Details in all cases: compound concentration in added solution (µM; 5 µl added to 20 µl cells): 10; 18 h
A431 [1] = test: LBPA endosome anti-LBPA integrated intensity (sum per cell), Z-score; higher = more LBPA staining
Summary of the method: (§1)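 Reported values are Z-scores from AcuityXpress normalisation of per-cell integrated LBPA or filipin staining. HeLa MZ or A431 cells (3,500/well in 20 µl) were seeded onto 5 µl of 10 µM compound solution in duplicate 384-well plates, incubated 18 h, fixed in 4% PFA, stained and imaged at 20×. MetaXpress segmentation measured the intensity over the whole cell or within LBPA endosomes.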

HeLa MZ [2] = test: as above
Summary of the method: as §1

A431 [3] = test: whole-cell filipin (free cholesterol) integrated intensity, Z-score; higher = more cholesterol staining
Summary of the method: as §1

HeLa MZ [4] = test: as above
Summary of the method: as §1

A431 [5] = test: filipin (cholesterol) integrated intensity within LBPA endosomes, Z-score; higher = more cholesterol in LBPA endosomes
Summary of the method: as §1

HeLa MZ [6] = test: as above
Summary of the method: as §1

Row | SMILES | LBPA endosome anti-LBPA integrated intensity (z-score) (A431 [1]) | LBPA endosome anti-LBPA integrated intensity (z-score) (HeLa MZ [2]) | whole-cell filipin (z-score) (A431 [3]) | whole-cell filipin (z-score) (HeLa MZ [4]) | filipin (z-score) (A431 [5]) | filipin (z-score) (HeLa MZ [6])
1 | C[C@@H]1CN(c2c(F)c(N)c3c(=O)c(C(=O)O)cn(C4CC4)c3c2F)C[C@H](C)N1 [Sparfloxacin] | -0.202 | 0.876 | 0.309 | 0.295 | -0.322 | -0.143
2 | O=C(O)c1cccnc1Nc1cccc(C(F)(F)F)c1 [Niflumic acid] | -0.414 | -0.666 | -0.705 | -0.278 | -0.444 | -0.519
3 | C[C@]12C=CC(=O)C=C1CC[C@@H]1[C@@H]2[C@@H](O)C[C@@]2(C)[C@H]1CC[C@]2(O)C(=O)CO [Prednisolone] | -0.285 | -0.493 | -0.674 | -0.403 | -0.432 | -0.544
4 | Clc1ccc(CCC(Cn2ccnc2)Sc2c(Cl)cccc2Cl)cc1 (stereo not drawn) [Butoconazole nitrate] | 1.95 | 2.23 | 1.71 | 2.17 | 2.22 | 2.14
5 | N[C@@H](Cc1cc(I)c(Oc2ccc(O)c(I)c2)c(I)c1)C(=O)O [Liothyronine] | -0.519 | 0.00578 | -0.411 | -0.281 | -0.479 | -0.592
6 | COCCOC(=O)C1=C(C)NC(C)=C(C(=O)OC/C=C/c2ccccc2)C1c1cccc([N+](=O)[O-])c1 (stereo not drawn) [Cilnidipine] | 0.601 | 0.589 | 1.38 | -0.377 | 0.591 | 0.579
7 | C[C@]12CCC(=O)C=C1CC[C@@H]1[C@@H]2C(=O)C[C@@]2(C)[C@H]1CC[C@]2(O)C(=O)CO [Cortisone] | -0.412 | 0.126 | -0.734 | -0.61 | -0.464 | -0.486
8 | NC[C@H]1O[C@H](O[C@H]2[C@H](O[C@@H]3O[C@H](CO)[C@@H](O)[C@H]3O)[C@@H](O)[C@H](N)C[C@@H]2N)[C@H](N)[C@@H](O)[C@@H]1O [Ribostamycin sulfate salt] | -0.548 | 1.92 | -0.165 | 2.24 | -0.516 | -0.59
9 | C#C[C@]1(O)CC[C@H]2[C@@H]3CCC4=CC(=O)CC[C@@H]4[C@H]3CC[C@@]21CC [Norgestrel-(-)-D] | -0.501 | -0.275 | -0.421 | -0.79 | -0.478 | -0.446
10 | COc1ccccc1OCC(O)CO (stereo not drawn) [Guaifenesin] | -0.398 | -0.463 | -0.553 | -0.523 | -0.471 | -0.504
11 | CN[C@H](CC(C)C)C(=O)N[C@H]1C(=O)N[C@@H](CC(N)=O)C(=O)N[C@H]2C(=O)N[C@H]3C(=O)N[C@H](C(=O)N[C@H](C(=O)O)c4cc(O)cc(O)c4-c4cc3ccc4O)[C@H](O)c3ccc(c(Cl)c3)Oc3cc2cc(c3O[C@@H]2O[C@H](CO)[C@@H](O)[C@H](O)[C@H]2O[C@H]2C[C@](C)(N)[C@H](O)[C@H](C)O2)Oc2ccc(cc2Cl)[C@H]1O [Vancomycin hydrochloride] | -0.435 | -0.0824 | -0.355 | -0.041 | -0.42 | -0.35
12 | CC[N+](C)(C)c1cccc(O)c1 [Edrophonium chloride] | -0.613 | -1.29 | -0.969 | -0.842 | -0.456 | -0.596
13 | CC1CC(OC(=O)c2ccccc2O)CC(C)(C)C1 (stereo not drawn) [Homosalate] | -0.265 | -0.48 | -0.0483 | 0.0325 | -0.434 | -0.566
14 | CN(C)CCC=C1c2ccccc2CCc2ccccc21 [Amitryptiline hydrochloride] | 2.23 | 1.04 | 1.41 | 0.0305 | 2.47 | 1.81
15 | CC[C@H]1OC(=O)[C@H](C)[C@@H](O[C@H]2C[C@@](C)(OC)[C@@H](O)[C@H](C)O2)[C@H](C)[C@@H](O[C@@H]2O[C@H](C)C[C@H](N(C)C)[C@H]2O)[C@](C)(OC)C[C@@H](C)C(=O)[C@H](C)[C@@H](O)[C@]1(C)O [Clarithromycin] | -0.524 | 0.332 | -0.0542 | 0.0043 | -0.407 | -0.21
16 | OC(CCCN1CCCCC1)(c1ccccc1)c1ccccc1 [Diphenidol hydrochloride] | -0.218 | 0.517 | -0.613 | -0.594 | -0.133 | -0.0129
17 | CCCNC(C)C(=O)Nc1c(C)csc1C(=O)OC (stereo not drawn) [Articaine hydrochloride] | -0.511 | -1.09 | -0.0579 | -0.354 | -0.492 | -0.461
18 | CCCCNC(=O)NS(=O)(=O)c1ccc(C)cc1 [Tolbutamide] | -0.288 | 0.292 | -0.409 | -0.426 | -0.47 | -0.503
19 | CN(C)[C@@H]1C(O)=C(C(N)=O)C(=O)[C@@]2(O)C(O)=C3C(=O)c4c(O)cccc4[C@@](C)(O)[C@H]3[C@H](O)[C@@H]12 [Oxytetracycline dihydrate] | -0.525 | -0.93 | -0.872 | -0.703 | -0.537 | -0.753
20 | C=CCSCC1Nc2cc(Cl)c(S(N)(=O)=O)cc2S(=O)(=O)N1 (stereo not drawn) [Althiazide] | -0.575 | -1.6 | -0.613 | -0.588 | -0.491 | -0.642
21 | Oc1ncnc2[nH]ncc12 [Allopurinol] | -0.351 | 0.486 | -0.157 | -0.285 | -0.415 | -0.506
22 | O=C(O)CCC(=O)Nc1ccc(S(=O)(=O)Nc2nccs2)cc1 [Succinylsulfathiazole] | -0.428 | -0.709 | -0.288 | -0.818 | -0.463 | -0.508
23 | C=CCN1CCCC1CNC(=O)c1cc2nn[nH]c2cc1OC (stereo not drawn) [Alizapride HCl] | -0.413 | 0.636 | -0.622 | -0.69 | -0.538 | -0.182
